Screening results from PubChem BioAssay.
D2 PAM-1 – D2 dopamine receptor (human) potentiation; 0.34% of 340,000 active; potentiation, % at 10 µM; P14416; HEK293 T-REx D2, calcium flux, EC20 dopamine potentiation;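 active means potentiation over 3 SD above the plate norm, cut at about 30% in these data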; further: 0% is about no effect
Target sequence (P14416 whole entry, looked up): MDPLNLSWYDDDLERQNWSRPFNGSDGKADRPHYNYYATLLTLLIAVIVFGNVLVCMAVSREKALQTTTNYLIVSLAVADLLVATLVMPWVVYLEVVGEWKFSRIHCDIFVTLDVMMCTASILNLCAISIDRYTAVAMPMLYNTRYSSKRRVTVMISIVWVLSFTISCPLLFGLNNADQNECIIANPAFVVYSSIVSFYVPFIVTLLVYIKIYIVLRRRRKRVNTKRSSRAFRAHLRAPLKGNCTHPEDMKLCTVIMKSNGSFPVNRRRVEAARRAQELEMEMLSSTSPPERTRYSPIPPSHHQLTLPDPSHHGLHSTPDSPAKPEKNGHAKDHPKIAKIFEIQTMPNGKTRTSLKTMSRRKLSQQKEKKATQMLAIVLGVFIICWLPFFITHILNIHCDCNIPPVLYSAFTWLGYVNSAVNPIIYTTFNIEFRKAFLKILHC
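Tetracycline-induced HEK293 T-REx cells force-coupled to calcium signalling expressed D2; compounds were pin-added after a 10 s baseline, read kinetically 180 s, then an EC20 dopamine challenge followed with a further 180 s calcium read.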
D2 ag-1 – human D2 receptor agonism in beta-arrestin assay; AID 624465; 0.084% of 360,000 active; activation, % (concentration not given with the values); DiscoveRx PathHunter D2 beta-arrestin, luminescence, 90 min; 100% = 57 uM dopamine signal; in the data active means activation above about 40%
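DiscoveRx PathHunter D2 beta-arrestin cells (2,100/well) attached overnight, then compound-stimulated 90 min at 37 C in HBSS/10 mM HEPES/0.1% Tween-20 buffer; beta-galactosidase complementation read by luminescence after 1 h at ambient temperature. Dopamine 57 uM final (EC100) as control.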
D2 antagonist – antagonists of human D2 dopamine receptor; P14416; HEK293 TREx D2 cells, calcium flux, dopamine EC80; inhibition, % at 10 µM; 2% of 340,000 active; in the data active means inhibition above about 30%; inactive means below that, where a call was filed; further: 0% is about no effect
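In this primary screen, negative modulation is detected by tracking calcium flux after an EC80 dopamine challenge in inducible HEK293 T-REx D2 cells preexposed to test compound for 180 s.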
D2 PAM-2 – human D2 receptor positive allosteric modulation; DiscoveRx D2 beta-arrestin cells, luminescence, 90 min; 100% = 57 uM dopamine signal; potentiation, % (no concentration beside the values); 0.23% of 360,000 active; in the data active means potentiation above about 50%
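PathHunter beta-arrestin assay in DiscoveRx D2 cells. Compounds were added with an EC20 of dopamine (50 nM final) for 90 min at 37 deg C. Luminescence was read 1 h after detection reagent, with 57 uM dopamine as the EC100 control.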
D2 ag-2 – agonists of human D2 dopamine receptor; HEK293 T-REx D2 cells, calcium flux agonist mode; 0.53% of 340,000 active; activation, % at 2 µM;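 active means activation over 3 SD above normal in the single-dose calcium agonist read, cut at about 30% in these data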; further: 0% is about no effect
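HEK293 Trex D2 cells, tetracycline-induced, o/n 30 C 5% CO2; no-wash Ca dye, RT 30–90 min; 10-cycle baseline, 23 nl cpd added, kinetic Ca read 180 s; agonist hits = positive Ca response.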
* = called active by the depositor; ? = inconclusive; / = no result shown. Only some compounds are listed: those with a hit (about 2.4% of all), similar ones and a draw of the others.

SMILES	D2 PAM-1	D2 ag-1	D2 antagonist	D2 PAM-2	D2 ag-2
CC1(C)CC(=O)CC2(C1)NCC(c1ccccc1)c1c2[nH]c2ccccc12 (stereo unspecified)	-5	0	31*	-7	4
O=C(NNC(=S)Nc1cccc(C(F)(F)F)c1)c1ccncc1	/	-5	/	-27	/
CCn1c2ccc(OC)cc2c2nc3ccccc3nc21	31*	-2	-6	-12	-1
Cc1cc(C)cc(OCCCOc2cccc3cccnc23)c1	-6	-3	33*	-11	0
COc1ccc(NC(=O)CN(C)CC(=O)Nc2sc3c(c2C#N)CCC3)cc1	4	7	32*	0	0
CC1CCN(c2nc(-c3ccccc3)cc(C(F)(F)F)n2)CC1	4	-1	5	10	0
CC(CCc1ccccc1)NC(=O)c1ccccc1C(=O)O (stereo unspecified)	-9	1	-5	-7	30*
Cc1ccc(CO/N=C\Cc2snc(Sc3ncc(C(F)(F)F)cc3Cl)c2C#N)cc1	-1	2	33*	11	0
Cc1c(N2C(=O)c3ccc(Br)cc3C2=O)c(=O)n(-c2ccccc2)n1C	19	2	-6	12	0
CN(C)Cc1c(O)ccc2cc(-c3nc4ccccc4n3C)c(=O)oc12	4	3	14	-2	20
CC1(Cc2cn(CCC#N)c3ccccc23)OCCO1	-2	0	-3	-5	0
CCc1ccc2oc(=O)cc(CN3CCN(Cc4ccccc4)CC3)c2c1	-21	-4	39*	-25	0
CC(C)CCN1CCN(Cc2cccc3nonc23)CC1CCO (stereo unspecified)	-23	-2	54*	-7	1
O=C(CCN1CCN(c2ccccc2)CC1)c1ccc(Cl)cc1	-34	4	17	-14	33*
O=C(NCc1cccc(Cl)c1)C1CCCN(c2ncnc3onc(-c4ccc(F)cc4)c23)C1 (stereo unspecified)	6	/	/	/	-1
O=C(O)c1cccc(-c2ccc(/C=N/Nc3ccc([N+](=O)[O-])cc3)o2)c1	-2	-5	3	-9	36*
C=CCNC(=O)Nc1cc(Cl)ccc1OC	-13	-4	38*	-9	1
COc1cc(NC(=O)CC(c2cccs2)N2Cc3ccccc3C2=O)cc(OC)c1OC (stereo unspecified)	5	/	/	/	-1
O=[N+]([O-])c1cccc(OCCN2CCC(Cc3ccccc3)CC2)c1	-20	0	67*	-26	0
CSc1ccc(CNC(=O)C2CCCN(S(=O)(=O)N(C)c3ccc(F)cc3)C2)cc1 (stereo unspecified)	0	/	/	/	0
CN(C)CCCN1c2ccccc2Sc2ccc(C(F)(F)F)cc21	-29	4	95*	-22	1
CCc1ccc(N=C2NC(=O)/C(=C/c3cc(OC)c(O)c(OC)c3)S2)cc1	-21	?	15	-55	5
N/C(=N\OC(=O)c1ccc(Cl)cc1Cl)c1cccnc1	6	50*	10	9	1
Cn1c(=O)c(/C=C/c2ccc(F)cc2)nc2ccccc21	5	-2	8	-9	0
O=C(NCCN1CCOCC1)c1ccc2c(c1)N(Cc1ccccc1)C(=O)CS2	/	0	-16	-9	-1
SMILES	D2 PAM-1	D2 ag-1	D2 antagonist	D2 PAM-2	D2 ag-2
CCN1CCSc2ccc(C(=O)NCc3cccc(F)c3)cc21	-15	-6	44*	-9	1
COCCNC(=O)c1ccc2c(=O)n(CCc3ccccc3)c(SCC(=O)CC(=O)OC)nc2c1	0	/	/	/	0
COc1ccc(C(CNC(=O)c2oc3ccc(Cl)cc3c2C)N2CCCCC2)cc1 (stereo unspecified)	-14	-4	-21	-17	-1
NS(=O)(=O)c1ccc(N2CCN(C(=O)C3COc4ccccc4O3)CC2)nc1 (stereo unspecified)	1	-1	35*	7	-1
NC(=O)C1CCN(S(=O)(=O)c2cccc(S(=O)(=O)N3CCCCC3)c2)CC1	8	0	70*	5	1
COc1ccc(-c2cc3ccc(O)c(CN4CCCC4)c3oc2=O)cc1OC	15	/	/	/	3
Cc1ccc(C(=O)c2cn(Cc3ccccc3C)c3nc(C)ccc3c2=O)cc1	0	/	/	/	0
